PubChem BioAssay (EPA / NIEHS)
Results filed as inconclusive are left out. Where a structure was tested more than once in an assay, its records may differ in their call. The source made the active and inactive calls. How the source made its calls, unless noted: active means hit-call score of the fitted dose curve at least 0.9, where 1 is the maximum; inactive means score below 0.9.

How the values were obtained:
[1] = CCTE_Harrill_HTTr_Viability_MCF7: CCTE's 6-hour Cell Viability Assessment for the High-Throughput Transcriptomics (HTTr) Platform, in MCF-7 cells cultured in DMEM + 10% fetal bovine serum, Harrill Lab (AID 2284010)
In short: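 Membrane integrity was scored by high-content imaging of propidium iodide dye exclusion after a 6 h exposure across an eight-point dilution series. Data were fitted bidirectionally relative to DMSO as negative control and baseline.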

[2] = CCTE_Harrill_HTTr_Apoptosis_MCF7: CCTE's 6-hour Apoptosis Assessment for the High-Throughput Transcriptomics (HTTr) Platform, in MCF-7 cells cultured in DMEM + 10% fetal bovine serum, Harrill Lab (AID 2284011)
In short: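 Apoptosis in MCF-7 cells grown in DMEM with 10% fetal bovine serum was scored after a six hour exposure by high content imaging of caspase-3/7 activation (CellEvent Caspase 3/7 Green), with DMSO serving as negative control and baseline.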

[3] = CCTE_Simmons_MITO_inhib_resp_rate: CCTE's HepG2 Seahorse XF Respirometric Screening Assay at Inhibited Respiratory State [full ETC block], Simmons Lab (AID 2284006); details: actives raise or lower the signal
In short: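 HepG2 cells on Seahorse XF96; oxygen consumption measured after test compound, then FCCP, then rotenone/antimycin A injections over 72 min. Test chemicals at 7 concentrations, 125 nM–100 uM final. OCR fitted bidirectionally versus DMSO.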

[4] = CCTE_Simmons_MITO_viability: CellTiter-Glo Viability Assessment for CCTE's HepG2 Seahorse XF Respirometric Screening Assay [post-hoc], Simmons Lab (AID 2284007; active means hit-call score of the fitted dose curve at least 0.9, where 1 is the maximum;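 on AC50: cells exposed to chemical for 90 min before the ATP read; actives lower ATP signal relative to DMSO baseline meaning reduced viability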)
In short: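 HepG2 cells from the Seahorse XF respirometry run were exposed 90 min to a 7-point series, 125 nM–100 uM final, DMSO vehicle; ATP content then read by luciferase luminescence. Three biological replicates, technical singles; loss of signal fitted versus DMSO.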

[5] = CCTE_Shafer_MEA_acute_spike_number: CCTE's Neural Acute Assay for Total Number of Spikes, Shafer Lab (AID 2284008);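 on AC50: curve fitted for decrease in spike count so AC50 reflects inhibitors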
In short: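 Using an adaptive detector set to 8x rms noise, spikes were counted in 40-min windows before and after compound addition (0.03-40 uM) to rat cortical networks at 37 C; the well-level change from baseline was analysed relative to DMSO.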

[6] = CCTE_Shafer_MEA_acute_firing_rate_mean: CCTE's Neural Acute Assay for Mean Firing Rate, Shafer Lab (AID 2284009);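 further: analyzed for loss of signal so actives lower firing rate relative to DMSO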
In short: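 Read-out: well-mean spike rate (spikes/recording length/electrodes), % change from 40 min pre-dose baseline to 40 min with compound. Rat cortical cultures, DIV 13 or 15, 37 C; 0.03-40 uM; DMSO as negative control.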

[7] = CCTE_Harrill_HTTr_CellCount_MCF7: CCTE's Cell Proliferation Assessment for the High-Throughput Transcriptomics (HTTr) Platform, Harrill Lab (AID 2284012; active means hit-call score of the fitted dose curve at least 0.9, where 1 is the maximum;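 further: cells exposed to compound for six hours; intended direction is loss of nuclei count meaning fewer cells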)
In short: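 MCF-7 cells were exposed for 6 h to an eight-point dilution series; Hoechst-labeled nuclei were counted by high content imaging. Curves were fitted bidirectionally against DMSO as negative control and baseline, with signal loss indicating reduced cell count.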

[8] = CCTE_Shafer_MEA_acute_burst_number: CCTE's Neural Acute Assay for Single-Electrode Bursts, Shafer Lab (AID 2284013)
In short: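 Rat cortical cultures, DIV 13/15; 40 min baseline, then 40 min with compound 0.03-40 uM, 37 C. Spikes: 300-5000 Hz band-pass, threshold 8x rms noise. Readout = % change in single-electrode bursts vs baseline, loss-of-signal fit.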

[9] = CCTE_Shafer_MEA_acute_burst_duration_mean: CCTE's Neural Acute Assay for Mean Burst Duration, Shafer Lab (AID 2284014);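 further: hits are decreases in mean burst duration relative to DMSO controls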
In short: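 Primary rat cortical neurons on 16-electrode MEA wells, treated on DIV 13 or 15 with compound (0.03-40 uM; ≥3 wells each). 40-min baseline and 40-min exposure recordings at 37 C; percent change in mean burst duration per well versus DMSO.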

[10] = CCTE_Shafer_MEA_acute_per_burst_spike_number_mean: CCTE's Neural Acute Assay for Average Number of Spikes Per Burst, Shafer Lab (AID 2284015);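 further: hits are decreases in mean spikes per burst versus baseline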
In short: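 Percent change in mean spikes per single-electrode burst is compared between a 40 min baseline and a 40 min recording with compound (0.03-40 uM). Cultures were rat cortical neurons on MEA plates at DIV 13 or 15, recorded at 37 C, with DMSO as the negative control.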

[11] = CCTE_Shafer_MEA_acute_interburst_interval_mean: CCTE's Neural Acute Assay for Mean Interburst Interval, Shafer Lab (AID 2284016);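 further: percent change of mean interburst interval versus each well's own pre-dose baseline; curves fitted for decrease in interburst interval relative to DMSO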
In short: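 Percent change in mean single-electrode interburst interval was calculated per well from 40 min recordings before and after compound (0.03-40 uM). Recordings were made at 37 C on rat cortical cultures at DIV 13 or 15, with spikes detected at 8x rms threshold.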

[12] = CCTE_Shafer_MEA_acute_burst_percentage_mean: CCTE's Neural Acute Assay for Percentage of Spikes in a Burst, Shafer Lab (AID 2284017);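 on AC50: curve fitted for loss of signal so potency reflects decreased burst percentage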
In short: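 Well-level mean burst percentage from a 40-min recording after compound (0.03-40 uM) expressed as percent change from a 40-min baseline at 37C. Cultures: primary rat cortical neurons on MEA, dosed on DIV 13 or 15; fitted downward relative to DMSO.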

[13] = CCTE_Shafer_MEA_acute_burst_percentage_std: CCTE's Neural Acute Assay for Standard Deviation of Burst Percentage, Shafer Lab (AID 2284018);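 further: fitted in the negative direction so actives lower burst percentage SD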
In short: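 Primary rat cortical neurons on 16-electrode MEA wells were recorded 40 min at baseline (DIV 13 or 15), then 40 min after compound (0.03-40 uM), at 37 C. Well value is SD across electrodes of spikes-in-bursts/total spikes; endpoint is percent change, DMSO-referenced.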

[14] = CCTE_Shafer_MEA_acute_per_network_burst_spike_number_mean: CCTE's Neural Acute Assay for Average Number of Spikes in a Network Burst, Shafer Lab (AID 2284019);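 on AC50: curve fitted for loss of signal so actives reduce spikes per network burst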
In short: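 Primary rat cortical neurons on 16-electrode MEA wells, DIV 13 or 15, 37 C; 40-min baseline then 40-min recording with compound (0.03-40 uM). Spikes per network burst (total spikes/number of bursts) expressed as percent change from baseline, DMSO reference.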

[15] = CCTE_Shafer_MEA_acute_per_network_burst_spike_number_std: CCTE's Neural Acute Assay for Standard Deviation of Number of Spikes in a Network Burst, Shafer Lab (AID 2284020);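 further: fitted for decrease in spike-number SD versus DMSO so actives lower it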
In short: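 Primary rat cortical neurons on 48-well MEAs (16 electrodes/well) recorded at DIV 13 or 15: 40-min baseline, then 40 min with compound (0.03-40 uM), 37 C. Value is percent change in SD of spikes per network burst, relative to DMSO.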

[16] = CCTE_Shafer_MEA_acute_network_burst_percentage: CCTE's Neural Acute Assay for Percentage of Network Bursts, Shafer Lab (AID 2284022);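 further: curves fitted for loss so actives lower network burst percentage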
In short: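 On DIV 13 or 15, at least three wells of rat cortical neurons per compound are dosed at 0.03-40 uM. Spontaneous firing is detected at 8x rms noise for 40 min before and after dosing at 37 C. The percent change in network-burst spike share is reported.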

[17] = CCTE_Shafer_MEA_acute_cross_correlation_area: CCTE's Neural Acute Assay for Area of Cross Correlation, Shafer Lab (AID 2284024);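 further: area under pooled inter-electrode spike cross-correlation near zero lag as percent change from own baseline; curves fitted for loss of cross-correlation area so actives lower synchrony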
In short: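 Extracellular recordings from cultured rat cortical neurons measure network synchrony as cross-correlation area; each well's post-compound value (0.03-40 uM, 40 min) is compared with its own 40 min baseline to give percent change.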

[18] = CCTE_Shafer_MEA_acute_cross_correlation_HWHM: CCTE's Neural Acute Assay for Cross Correlation at Half Width at Half Maximum, Shafer Lab (AID 2284026);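 further: percent change per well from pre-dose baseline in spike cross-correlogram half width; hits are a decrease in cross-correlogram half width relative to DMSO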
In short: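 Percent change in cross-correlogram half width at half maximum, narrower meaning more synchrony, was derived per well from paired 40-min recordings before and during exposure to 0.03-40 uM compound in rat cortical cultures at 37 C.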

Measured: AC50

ClCC(Cl)CCl
inactive: [1] | [2]

CC(=O)[O][Hg][c]1ccccc1
active: [4] 81700 nM | [1] 53500 nM | [7] 50000 nM | [8] 910 nM | [9] 29500 nM | [11] 941 nM | [12] 1130 nM | [14] 331 nM | [15] 844 nM | [16] 1300 nM | [17] 713 nM | [18] 33900 nM
inactive: [3] | [5] | [6] | [2] | [10] | [13]

CCC(=O)C(CC(C)N(C)C)(c1ccccc1)c1ccccc1 (stereo unspecified)
active: [5] 56.9 nM | [6] 52 nM | [9] 208 nM | [12] 26200 nM | [17] 62 nM
not listed: [3] | [4] | [18]
inactive: all other assays above

O=C(O)C(Cl)(Cl)Cl
not listed: [3] | [4] | [17]
inactive: all other assays above

O=[N+]([O-])c1ccc(O)c([N+](=O)[O-])c1
active: [4] 18100 nM
inactive: [3] | [4] | [1] | [2] | [7]

CC(=O)c1cc(C(C)(C)C)cc2c1CCC2(C)C
inactive: [1] | [2]

O=C(O)C(F)(F)C(F)(F)C(F)(F)C(F)(F)C(F)(F)C(F)(F)C(F)(F)C(F)(F)C(F)(F)C(F)(F)F
active: [9] 20000 nM | [10] 5970 nM
not listed: [4]
inactive: all other assays above

COC(=O)Cc1ccccc1
not listed: [3] | [4] | [7]
inactive: all other assays above

O=C(Nc1ccc2[nH]ccc2c1)c1cc2cc(F)ccc2n1Cc1cccc(F)c1
active: [5] 1430 nM | [6] 1430 nM | [11] 4200 nM
not listed: [4] | [7]
inactive: all other assays above
